# According to the supplement of paper PMC8728848:
# The full list was thinned out, with the strongest signals kept by preference.
# B1: Epa20 (Candida glabrata) (protein)
# chain: MGSSHHHHHHSSGLVPRGSHMASSNIPNNYPLGCSNKYSGHLPGLKMELYSYNYVNPRHPDPQNPGKLDQLYDPNLLGTYECFDSSYKDINYPRVGYKSKTLIGRSDGVSGILNFNFVPPWGCMPQKGQLPPAYNFKSNITLSNFTMILFGYFKPKISGNHIFSLHGDDLIYLNFGAGNAFDCCRQESSADNFGNYQAFSLWGINWEKKTLTVYLDMNTYYPIRIFYNNRDYQAIFNFSFKTEFDSSPVIDFQDYFFFLRDIDGGCPGEV
# Tests used:
# Assay in all cases: glycan array binding signal (z-score within array); higher = stronger binding
# Details in all cases: glycan notation: IUPAC condensed, linker removed
# [1] = molecular target: Neu5Ac(a2-3)Gal(b1-4)GlcNAc(b1-2)Man(a1-3)[Neu5Ac(a2-6)Gal(b1-4)GlcNAc(b1-2)Man(a1-6)]Man(b1-4)GlcNAc(b1-4)GlcNAc
# In short: (§1)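 From the Consortium for Functional Glycomics database, 3228 arrays were curated, keeping only those whose protein sequence was available. Binding is given as a within-array Z-score averaged across arrays sharing a protein sequence and across linkers. Negative Z-scores can be read as non-binding.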
# [2] = molecular target: Neu5Ac(a2-3)Gal(b1-4)GlcNAc(b1-3)Gal(b1-3)GlcNAc
# In short: as §1
# [3] = molecular target: Neu5Ac(a2-3)Gal(b1-4)GlcNAc(b1-3)Gal(b1-4)GlcNAc(b1-3)Gal(b1-4)GlcNAc(b1-2)Man(a1-3)[Neu5Ac(a2-3)Gal(b1-4)GlcNAc(b1-3)Gal(b1-4)GlcNAc(b1-3)Gal(b1-4)GlcNAc(b1-2)Man(a1-6)]GalNAc
# In short: as §1
# [4] = molecular target: Neu5Ac(a2-3)Gal(b1-4)GlcNAc(b1-3)Gal(b1-4)GlcNAc(b1-3)[Neu5Ac(a2-3)Gal(b1-4)GlcNAc(b1-3)Gal(b1-4)GlcNAc(b1-6)]GalNAc
# In short: as §1
# [5] = molecular target: Neu5Ac(a2-3)Gal(b1-4)GlcNAc(b1-3)[Neu5Ac(a2-3)Gal(b1-4)GlcNAc(b1-6)]GalNAc
# In short: as §1
# [6] = molecular target: Neu5Ac(a2-3)Gal(b1-4)[Fuc(a1-3)]GlcNAc(b1-3)GalNAc
# In short: as §1
# [7] = molecular target: Neu5Ac(a2-6)Gal(b1-4)GlcNAc(b1-2)Man(a1-3)[GlcNAc(b1-4)][Neu5Ac(a2-6)Gal(b1-4)GlcNAc(b1-2)Man(a1-6)]Man(b1-4)GlcNAc(b1-4)GlcNAc
# In short: as §1
# [8] = molecular target: Neu5Ac(a2-6)Gal(b1-4)GlcNAc(b1-2)Man(a1-3)[Man(a1-6)]Man(b1-4)GlcNAc(b1-4)GlcNAc
# In short: as §1
# [9] = molecular target: Neu5Ac(a2-6)Gal(b1-4)GlcNAc(b1-2)Man(a1-6)Man(b1-4)GlcNAc(b1-4)GlcNAc
# In short: as §1
# [10] = molecular target: Neu5Ac(a2-6)Gal(b1-4)GlcNAc(b1-3)Gal(b1-4)GlcNAc(b1-3)Gal(b1-4)GlcNAc(b1-2)Man(a1-3)[Neu5Ac(a2-6)Gal(b1-4)GlcNAc(b1-3)Gal(b1-4)GlcNAc(b1-3)Gal(b1-4)GlcNAc(b1-2)Man(a1-6)]GalNAc
# In short: as §1
binder,measurement,setting,value
B1,glycan array binding signal (z-score),[1],-0.493
same,glycan array binding signal (z-score),[2],-0.463
same,glycan array binding signal (z-score),[3],2.75
same,glycan array binding signal (z-score),[4],4.06
same,glycan array binding signal (z-score),[5],2.82
same,glycan array binding signal (z-score),[6],2.98
same,glycan array binding signal (z-score),[7],-0.397
same,glycan array binding signal (z-score),[8],0.402
same,glycan array binding signal (z-score),[9],-0.108
same,glycan array binding signal (z-score),[10],3.97
